Legend:
[1] = molecular target: RAC-alpha serine/threonine-protein kinase (Homo sapiens) (UniProt P31749); conditions: at 0.1 µM
[2] = molecular target: RAC-alpha serine/threonine-protein kinase (Homo sapiens) (UniProt P31749); conditions: at 1 µM
[3] = molecular target: RAC-beta serine/threonine-protein kinase (Homo sapiens) (UniProt P31751); conditions: at 0.1 µM
[4] = molecular target: RAC-beta serine/threonine-protein kinase (Homo sapiens) (UniProt P31751); conditions: at 1 µM
[5] = molecular target: RAC-gamma serine/threonine-protein kinase (Homo sapiens) (UniProt Q9Y243); conditions: at 0.1 µM
Sequence of RAC-gamma serine/threonine-protein kinase (Homo sapiens) (Q9Y243 whole entry): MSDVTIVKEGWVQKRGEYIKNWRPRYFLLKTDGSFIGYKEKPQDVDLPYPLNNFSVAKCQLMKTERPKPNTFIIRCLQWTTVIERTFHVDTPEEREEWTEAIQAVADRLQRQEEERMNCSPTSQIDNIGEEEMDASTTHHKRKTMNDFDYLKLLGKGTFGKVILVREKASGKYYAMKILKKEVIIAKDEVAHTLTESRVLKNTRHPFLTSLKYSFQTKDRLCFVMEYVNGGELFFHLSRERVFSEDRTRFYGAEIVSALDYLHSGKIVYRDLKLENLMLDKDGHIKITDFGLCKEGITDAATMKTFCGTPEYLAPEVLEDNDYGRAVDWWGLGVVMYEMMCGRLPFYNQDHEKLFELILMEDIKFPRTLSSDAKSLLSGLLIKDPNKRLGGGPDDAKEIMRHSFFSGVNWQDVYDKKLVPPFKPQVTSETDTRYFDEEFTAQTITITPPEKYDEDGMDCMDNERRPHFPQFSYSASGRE

[6] = molecular target: RAC-gamma serine/threonine-protein kinase (Homo sapiens) (UniProt Q9Y243); conditions: at 1 µM
[7] = molecular target: G protein-coupled receptor kinase 6 (Homo sapiens) (UniProt P43250); conditions: at 0.1 µM
Sequence of G protein-coupled receptor kinase 6 (Homo sapiens) (P43250 whole entry, looked up): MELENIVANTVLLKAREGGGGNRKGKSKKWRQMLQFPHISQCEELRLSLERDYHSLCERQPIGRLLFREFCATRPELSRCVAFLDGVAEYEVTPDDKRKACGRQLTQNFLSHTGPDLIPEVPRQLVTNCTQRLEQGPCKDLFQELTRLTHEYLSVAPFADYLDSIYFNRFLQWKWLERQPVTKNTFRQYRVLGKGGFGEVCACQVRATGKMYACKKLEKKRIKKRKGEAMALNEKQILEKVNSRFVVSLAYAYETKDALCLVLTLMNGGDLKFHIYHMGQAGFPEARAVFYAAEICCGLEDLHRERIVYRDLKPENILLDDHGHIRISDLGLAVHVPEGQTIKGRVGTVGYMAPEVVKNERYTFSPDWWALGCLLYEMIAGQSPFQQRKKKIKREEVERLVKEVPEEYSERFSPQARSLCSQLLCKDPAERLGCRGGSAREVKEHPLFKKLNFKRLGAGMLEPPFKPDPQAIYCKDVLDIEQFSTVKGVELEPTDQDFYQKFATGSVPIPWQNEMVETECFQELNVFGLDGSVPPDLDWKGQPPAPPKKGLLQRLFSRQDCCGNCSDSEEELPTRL

[8] = molecular target: G protein-coupled receptor kinase 6 (Homo sapiens) (UniProt P43250); conditions: at 1 µM
[9] = molecular target: T1, Rhodopsin kinase GRK7 (Homo sapiens) (UniProt Q8WTQ7); conditions: at 0.1 µM
T1 sequence (whole entry): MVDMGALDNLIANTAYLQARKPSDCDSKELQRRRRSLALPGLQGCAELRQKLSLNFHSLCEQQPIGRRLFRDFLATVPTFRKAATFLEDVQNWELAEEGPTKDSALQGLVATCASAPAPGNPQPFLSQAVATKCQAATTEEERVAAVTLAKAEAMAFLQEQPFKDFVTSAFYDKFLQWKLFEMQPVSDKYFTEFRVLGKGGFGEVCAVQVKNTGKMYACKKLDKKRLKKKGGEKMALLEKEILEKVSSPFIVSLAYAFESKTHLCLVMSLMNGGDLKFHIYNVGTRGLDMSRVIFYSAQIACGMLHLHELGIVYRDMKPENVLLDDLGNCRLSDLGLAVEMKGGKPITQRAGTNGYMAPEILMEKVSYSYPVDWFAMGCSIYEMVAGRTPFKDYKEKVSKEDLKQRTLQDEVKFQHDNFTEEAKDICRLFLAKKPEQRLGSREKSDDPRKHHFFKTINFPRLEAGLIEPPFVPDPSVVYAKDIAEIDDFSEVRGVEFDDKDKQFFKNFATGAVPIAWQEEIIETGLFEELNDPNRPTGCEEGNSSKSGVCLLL

[10] = molecular target: T1, Rhodopsin kinase GRK7 (Homo sapiens); conditions: at 1 µM
[11] = molecular target: Serine/threonine-protein kinase MRCK alpha (Homo sapiens) (UniProt Q5VT25); conditions: at 0.1 µM
Sequence of Serine/threonine-protein kinase MRCK alpha (Homo sapiens) (Q5VT25 whole entry): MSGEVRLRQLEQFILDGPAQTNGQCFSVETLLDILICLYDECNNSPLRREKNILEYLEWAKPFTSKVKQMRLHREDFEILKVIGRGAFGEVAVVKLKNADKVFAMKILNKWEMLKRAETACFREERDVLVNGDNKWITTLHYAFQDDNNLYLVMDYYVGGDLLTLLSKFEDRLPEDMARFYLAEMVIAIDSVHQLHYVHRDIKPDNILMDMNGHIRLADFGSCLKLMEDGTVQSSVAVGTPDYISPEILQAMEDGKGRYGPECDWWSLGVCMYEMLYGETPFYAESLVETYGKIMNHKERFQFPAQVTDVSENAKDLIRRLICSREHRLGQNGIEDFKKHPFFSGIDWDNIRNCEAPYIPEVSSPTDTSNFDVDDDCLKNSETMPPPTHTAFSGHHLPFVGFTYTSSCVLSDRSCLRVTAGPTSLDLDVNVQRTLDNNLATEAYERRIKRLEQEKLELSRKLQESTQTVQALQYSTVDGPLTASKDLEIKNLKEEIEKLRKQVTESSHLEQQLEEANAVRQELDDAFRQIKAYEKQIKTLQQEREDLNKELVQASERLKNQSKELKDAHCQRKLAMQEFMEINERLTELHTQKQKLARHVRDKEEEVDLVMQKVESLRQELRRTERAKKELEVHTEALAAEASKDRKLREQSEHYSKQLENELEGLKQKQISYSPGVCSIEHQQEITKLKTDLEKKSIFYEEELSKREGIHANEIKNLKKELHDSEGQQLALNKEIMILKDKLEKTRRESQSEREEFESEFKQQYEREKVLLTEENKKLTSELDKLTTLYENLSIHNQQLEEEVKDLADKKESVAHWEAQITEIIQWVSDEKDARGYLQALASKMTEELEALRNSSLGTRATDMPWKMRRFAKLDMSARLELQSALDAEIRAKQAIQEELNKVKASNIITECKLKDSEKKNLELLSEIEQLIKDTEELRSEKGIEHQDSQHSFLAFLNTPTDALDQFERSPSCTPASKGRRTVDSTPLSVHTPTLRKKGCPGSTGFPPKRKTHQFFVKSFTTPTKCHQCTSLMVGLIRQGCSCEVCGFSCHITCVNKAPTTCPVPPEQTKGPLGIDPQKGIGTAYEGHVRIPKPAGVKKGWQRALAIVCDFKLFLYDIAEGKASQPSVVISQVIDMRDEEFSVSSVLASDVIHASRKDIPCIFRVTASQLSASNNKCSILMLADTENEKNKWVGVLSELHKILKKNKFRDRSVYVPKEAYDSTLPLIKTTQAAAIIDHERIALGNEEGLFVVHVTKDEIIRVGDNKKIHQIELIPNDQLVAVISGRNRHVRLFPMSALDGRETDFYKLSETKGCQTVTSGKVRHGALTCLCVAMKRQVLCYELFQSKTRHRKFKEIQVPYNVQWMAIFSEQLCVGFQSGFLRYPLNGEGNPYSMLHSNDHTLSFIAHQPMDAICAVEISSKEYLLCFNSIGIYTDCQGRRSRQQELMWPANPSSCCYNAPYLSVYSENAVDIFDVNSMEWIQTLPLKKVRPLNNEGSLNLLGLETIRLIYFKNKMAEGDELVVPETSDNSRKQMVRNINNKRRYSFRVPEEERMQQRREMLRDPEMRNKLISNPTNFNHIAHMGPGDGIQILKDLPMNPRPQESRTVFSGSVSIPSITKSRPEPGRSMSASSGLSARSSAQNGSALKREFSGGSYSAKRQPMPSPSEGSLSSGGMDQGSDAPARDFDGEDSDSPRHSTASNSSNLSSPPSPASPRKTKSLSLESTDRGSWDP

[12] = molecular target: Serine/threonine-protein kinase MRCK alpha (Homo sapiens) (UniProt Q5VT25); conditions: at 1 µM
[13] = molecular target: Serine/threonine-protein kinase MRCK beta (Homo sapiens) (UniProt Q9Y5S2); conditions: at 0.1 µM
[14] = molecular target: Serine/threonine-protein kinase MRCK beta (Homo sapiens) (UniProt Q9Y5S2); conditions: at 1 µM
[15] = molecular target: Ribosomal protein S6 kinase alpha-5 (Homo sapiens) (UniProt O75582); conditions: at 0.1 µM
[16] = molecular target: Ribosomal protein S6 kinase alpha-5 (Homo sapiens) (UniProt O75582); conditions: at 1 µM
[17] = molecular target: Ribosomal protein S6 kinase alpha-4 (Homo sapiens) (UniProt O75676); conditions: at 0.1 µM
Sequence of Ribosomal protein S6 kinase alpha-4 (Homo sapiens) (O75676 whole entry, looked up): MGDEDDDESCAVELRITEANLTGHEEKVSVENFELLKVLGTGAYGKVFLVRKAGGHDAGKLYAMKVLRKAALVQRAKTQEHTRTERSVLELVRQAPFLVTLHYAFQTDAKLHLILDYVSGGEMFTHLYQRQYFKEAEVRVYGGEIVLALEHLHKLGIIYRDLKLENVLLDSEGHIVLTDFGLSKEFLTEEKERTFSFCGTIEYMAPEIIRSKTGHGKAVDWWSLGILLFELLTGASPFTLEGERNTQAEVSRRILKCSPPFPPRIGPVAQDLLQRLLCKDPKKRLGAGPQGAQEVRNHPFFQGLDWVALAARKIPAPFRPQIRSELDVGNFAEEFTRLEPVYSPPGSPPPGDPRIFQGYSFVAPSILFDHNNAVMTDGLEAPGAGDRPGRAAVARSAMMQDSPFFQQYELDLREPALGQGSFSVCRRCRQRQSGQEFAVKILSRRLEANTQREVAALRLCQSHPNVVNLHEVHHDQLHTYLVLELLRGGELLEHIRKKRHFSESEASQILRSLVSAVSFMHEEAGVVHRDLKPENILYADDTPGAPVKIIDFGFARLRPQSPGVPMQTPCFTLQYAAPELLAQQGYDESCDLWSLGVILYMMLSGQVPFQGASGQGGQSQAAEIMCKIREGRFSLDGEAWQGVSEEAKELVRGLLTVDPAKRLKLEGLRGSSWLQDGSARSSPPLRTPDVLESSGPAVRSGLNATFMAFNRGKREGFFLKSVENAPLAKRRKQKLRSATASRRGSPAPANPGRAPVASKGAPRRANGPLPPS

[18] = molecular target: Ribosomal protein S6 kinase alpha-4 (Homo sapiens) (UniProt O75676); conditions: at 1 µM
[19] = molecular target: Ribosomal protein S6 kinase beta-1 (Homo sapiens) (UniProt P23443); conditions: at 0.1 µM
Sequence of Ribosomal protein S6 kinase beta-1 (Homo sapiens) (P23443 whole entry, looked up): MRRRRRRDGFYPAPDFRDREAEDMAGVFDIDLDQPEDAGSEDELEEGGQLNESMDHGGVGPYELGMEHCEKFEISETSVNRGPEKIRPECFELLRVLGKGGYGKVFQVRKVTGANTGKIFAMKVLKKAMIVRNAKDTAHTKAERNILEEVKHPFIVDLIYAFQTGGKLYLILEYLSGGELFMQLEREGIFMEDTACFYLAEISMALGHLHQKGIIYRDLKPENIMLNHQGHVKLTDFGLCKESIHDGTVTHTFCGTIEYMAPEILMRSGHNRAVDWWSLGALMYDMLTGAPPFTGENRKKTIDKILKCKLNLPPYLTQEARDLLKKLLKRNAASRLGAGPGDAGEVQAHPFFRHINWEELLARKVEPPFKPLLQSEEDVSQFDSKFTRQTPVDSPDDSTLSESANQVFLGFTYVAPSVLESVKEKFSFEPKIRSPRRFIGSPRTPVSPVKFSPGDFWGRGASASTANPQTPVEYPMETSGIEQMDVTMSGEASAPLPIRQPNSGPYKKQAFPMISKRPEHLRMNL

[20] = molecular target: Ribosomal protein S6 kinase beta-1 (Homo sapiens) (UniProt P23443); conditions: at 1 µM

Sequence of RAC-alpha serine/threonine-protein kinase (Homo sapiens) (P31749 whole entry): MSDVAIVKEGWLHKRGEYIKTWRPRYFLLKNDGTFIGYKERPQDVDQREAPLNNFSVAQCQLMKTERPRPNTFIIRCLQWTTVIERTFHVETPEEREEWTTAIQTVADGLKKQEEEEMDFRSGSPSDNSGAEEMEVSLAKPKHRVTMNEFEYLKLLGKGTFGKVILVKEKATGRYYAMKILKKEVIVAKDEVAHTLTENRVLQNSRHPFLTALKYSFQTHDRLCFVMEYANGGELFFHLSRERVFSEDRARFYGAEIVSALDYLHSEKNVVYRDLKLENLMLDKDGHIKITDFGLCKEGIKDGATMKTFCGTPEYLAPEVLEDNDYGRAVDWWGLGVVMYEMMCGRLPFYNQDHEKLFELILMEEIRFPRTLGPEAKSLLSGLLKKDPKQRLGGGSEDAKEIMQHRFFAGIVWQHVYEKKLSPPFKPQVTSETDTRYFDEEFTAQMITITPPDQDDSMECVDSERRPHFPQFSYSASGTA
Sequence of RAC-beta serine/threonine-protein kinase (Homo sapiens) (P31751 whole entry): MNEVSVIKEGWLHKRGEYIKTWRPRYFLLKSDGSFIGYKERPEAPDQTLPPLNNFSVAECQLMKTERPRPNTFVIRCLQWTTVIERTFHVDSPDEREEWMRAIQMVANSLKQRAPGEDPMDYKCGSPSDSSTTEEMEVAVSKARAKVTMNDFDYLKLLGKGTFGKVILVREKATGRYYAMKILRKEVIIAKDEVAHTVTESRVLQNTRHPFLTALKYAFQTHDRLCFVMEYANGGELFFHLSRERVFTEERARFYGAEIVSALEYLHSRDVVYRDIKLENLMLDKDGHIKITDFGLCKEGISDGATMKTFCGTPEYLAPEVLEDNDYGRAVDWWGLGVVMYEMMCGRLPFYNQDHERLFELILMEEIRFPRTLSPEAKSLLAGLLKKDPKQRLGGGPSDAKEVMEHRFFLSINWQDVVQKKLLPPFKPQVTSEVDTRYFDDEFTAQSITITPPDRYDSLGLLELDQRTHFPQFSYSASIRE

Structure (SMILES)	inhibition [1]	inhibition [2]	inhibition [3]	inhibition [4]	inhibition [5]	inhibition [6]	inhibition [7]	inhibition [8]	inhibition [9]	inhibition [10]	inhibition [11]	inhibition [12]	inhibition [13]	inhibition [14]	inhibition [15]	inhibition [16]	inhibition [17]	inhibition [18]	inhibition [19]	inhibition [20]
Fc1ccc(-c2ncn(CCCN3CCOCC3)c2-c2ccncc2)cc1	0.28%	-0.27%	0.74%	0.26%	-0.68%	1.2%	-3.25%	-1.04%	-1.98%	3.1%	1.19%	1.33%	0.96%	2.08%	0.01%	-0.79%	0.3%	0.33%	0.29%	-0.43%
CCN(CC)Cc1ccc(Nc2nccc(-c3cnn4ncccc34)n2)cc1	-2.02%	-1.93%	-2.76%	-2.22%	-1.29%	-1.26%	2.33%	1.08%	10.6%	3.71%	2.38%	4.32%	0.71%	4.53%	0.66%	2.51%	2.43%	7.32%	1.81%	7.85%
COc1ccc2cc(-c3c(-c4ccncc4)nc(-c4ccc([S+](C)[O-])cc4C)n3C)ccc2c1 (stereo not given)	-0.62%	-0.09%	-0.6%	-0.29%	0.09%	1.08%	2.06%	-0.69%	-2.36%	-0.96%	-1.8%	1.91%	0.22%	1.15%	-7.06%	-6.22%	-0.04%	-0.04%	0.21%	0.05%
O=C(NCC1CC1)c1ccc(-c2cccc(C(=O)NC3CC3)c2)cc1	0.06%	0.79%	1.68%	1.73%	1.52%	1.7%	1.72%	-2.28%	0.75%	-7.67%	0.69%	-1.55%	1.52%	1.09%	2.45%	2.84%	0.7%	3.88%	1.49%	1.03%
c1ccc(-c2n[nH]cc2-c2ccnc(-c3ccc(OCCN4CCOCC4)cc3)c2)nc1	-0.28%	0.23%	-0.23%	-0.3%	-0.26%	0.6%	-5.07%	-7.11%	1.66%	-0.22%	6.85%	-2.76%	7.67%	5.68%	3.06%	1.22%	3.23%	3.34%	2.04%	1.17%
C/C(Nc1ccc(S(N)(=O)=O)cc1)=C1/C(=O)Nc2ccccc21	-0.64%	-1.45%	-3.63%	-0.17%	-2.53%	-0.18%	-0.76%	9.44%	-7.29%	2.76%	-0.23%	0.16%	0.47%	3.4%	0%	8.47%	1.38%	17.7%	-1.96%	2.17%
COc1cc2ncn(-c3cc(OCc4ccccc4C(F)(F)F)c(C(C)=O)s3)c2cc1OC	0.53%	1.82%	0.85%	1.16%	0.29%	1.31%	-0.96%	0.01%	4.7%	1.62%	-2.12%	1.84%	0.33%	0.86%	1.02%	-0.03%	1.45%	3.01%	0.79%	0.12%
Fc1ccc(-c2c(-c3ccncc3)nc3n2CCS3)cc1	-3.71%	-2.76%	-2.67%	-1.63%	-3.31%	-0.46%	5.32%	4.18%	2.86%	7.9%	1.61%	5.14%	2.15%	9.93%	3.9%	8.14%	4.42%	8.86%	0.97%	2.52%
C[C@@H](Oc1cc(-n2cnc3ccc(OC4CCN(C)CC4)cc32)sc1C(N)=O)c1ccccc1Cl	-2.97%	-3.84%	-4.17%	-2.31%	-2.91%	-1.57%	4.79%	6.21%	10.7%	3.62%	0.03%	5.65%	0.19%	2.98%	2.31%	1.66%	2.84%	5.67%	1.64%	5.01%
NS(=O)(=O)c1ccc(Nc2cc(-c3ccc(O)c(F)c3)n[nH]2)cc1	-3.05%	-2.1%	-3.37%	-1.69%	-3.06%	-2.28%	-2.35%	-0.57%	-9.14%	-0.64%	-0.79%	0.17%	0.18%	0.15%	-1.17%	8.77%	-0.21%	8.93%	-2.09%	4.29%
NS(=O)(=O)c1ccc(N/N=C2\C(=O)Nc3ccc(C(=O)NCCCn4ccnc4)cc32)cc1	-0.12%	0.95%	2.05%	2.17%	0.96%	2.49%	5.79%	16.3%	7.64%	18%	0.3%	7.89%	0.34%	5.24%	9.46%	11.1%	3.85%	13.7%	1.91%	8.54%
COc1ccc(-c2ccc3c(NC(=O)C4CC4)n[nH]c3n2)cc1	-0.03%	0.55%	0.33%	0.37%	3.49%	0.37%	5.32%	9.55%	2.9%	10.4%	0.51%	3.19%	-0.1%	0.25%	1.32%	2.82%	2.27%	2.9%	0.22%	0.21%

From ChEMBL document CHEMBL1961873, “Compounds: GSK PKIS; Assays: Nanosyn kinase panel” (2012)
